This is part of a sample that, as a whole, favours compounds with a hit. Of some 83,000 tested, about 20% had one in any assay.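 96-well plates, one dose, 48 hours. Percent growth reported; active if below 10.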 Unmarked numbers belong to inactive results. Activity calls are given as the source filed them.

The subject of the assay is NCI/ADR-RES ovarian. The assay is described as follows: NCI-60 one-dose screen, 48 h (100 = growth as untreated, 0 = no growth, -100 = all killed). As to conditions: 10 µM unless noted. The procedure: Growth inhibition of the NCI/ADR-RES human […] tumor cell line is measured as a screen for anti-cancer activity. Cells are grown in 96 well plates and exposed to the test compound for 48 hours. Compounds are tested at a single concentration, which is 10^-5 M for most compounds. The reported endpoint is percent growth (GI% or GIPRCNT), where numbers from 0 - 100% represent growth inhibition, and numbers from -100% - 0 represent cell death. For example, a value of 40 represents 60% growth inhibition. A value of 0 means no net growth occurred over the course of the experiment. A value of -40 indicates 40% of cells at the beginning of the experiment died by the end of the experiment. A value of -100 means all cells are dead at the end of the experiment.
NCI-60 Human Tumor Cell Lines Screen was performed using the standard one-dose NCI protocol, which is described in more detail at https://dtp.cancer.gov/discovery_development/nci-60/default.htm.
Compounds with GIPRCNT values below 10 were considered active. Activity score was based on GIPRCNT using the following formula: […]
Score is 0 for GIPRCNT values of 100 or above, 50 for GIPRCNT values of 0, and 100 for GIPRCNT values of -100.
`O=C(Nc1cc(-c2cccnc2)nc(NCCCN2CCOCC2)n1)c1cc(Br)cc(C(F)(F)F)c1`: the growth is 56.6%.

Turning to `COc1cc2c(O)n(CCCN3CCOCC3)c3c4cnc5cccc(c(=O)c3c2cc1OC)c54`, the growth is 74.5%. Next, `CCN1c2ccccc2C(Cl)(c2ccc(N(C)C)cc2)c2ccccc21`: 85.8%; `Cc1cccc(C[C@H](NC(=O)Nc2ccc(C)cc2F)C(=O)N[C@@H]2C(=O)N3C[C@H](O)C[C@H]3C(=O)N3CCN(C)C[C@H]3C(=O)N[C@@H](C)C(=O)N3C[C@H](C)C[C@H]3C(=O)O[C@H]2C)c1`: 114%. Then `CCOc1ccc(/C=C(\C#N)c2cc3ccccc3[nH]2)cc1`, with 26.1%; and `CC(C)CCSc1nc(N)nc2nc[nH]c12`, with 104%. As to `COc1ccc(C(=O)CSc2nccc(Nc3ccc(C(=O)O)cc3)n2)cc1`, the growth was 103%. Next, `Cc1ccc(NCCN2CCCCC2)c2c(=O)c3ccccc3sc12`: 42%.

With `COc1ccc(-c2c(C)nn3c(NCCN4CCOCC4)cc(C)nc23)cc1OC`, the growth is 99.8%. `Cc1cc(C)c(-c2cc(O)c(-c3c(C)cc(C)cc3C)cc2O)c(C)c1`: the growth is 57.9%.

Regarding `Cc1ccc(S(=O)(=O)n2cc(C(=O)C(=O)N3CCCCC3)c3ccccc32)cc1`, the growth is 73.8%.

For `c1ccc2c(c1)CN(CCCN1CCOCC1)C2`, the growth is 98.7%. Next, `O=C1COCCN1c1ccc(NCc2cn(Cc3ccc(F)cc3)c3ccccc23)cc1`: 72.1%; `CCN(CCNc1ccc(C)c2sc3cc(Cl)ccc3c(=O)c12)CC(C)O` (stereo not given): 74.8%; `CCN(CC)CCS(=O)(=O)CCNc1ccnc2cc(Cl)ccc12`: -14.2% (active). Next, `C=C(C)[C@@H]1CC[C@]2(C)[C@H](CC[C@@H]3[C@@H]([C@@](C)(O)CCC=C(C)C)CC[C@]32C)[C@@]1(C)CCC(=O)N1CCN(C)CC1`: -87% [100 µM] (active); `COc1ccc(-c2cc(-c3ccc(OC)c(OC)c3)nc(SCCCCCC(=O)NO)n2)cc1`: 101%.

Turning to `Cc1ccc(NC(=O)N[C@@H](Cc2cc(F)cc(F)c2)C(=O)N[C@@H]2C(=O)N3CCC[C@H]3C(=O)N3CCCC[C@H]3C(=O)N[C@@H](C)C(=O)N3C[C@H](C)C[C@H]3C(=O)O[C@H]2C)cc1`, the growth is 34.4%. Next, `C[n+]1c(-c2ccccc2)c2cc(N)ccc2c2ccccc21`: 100%; `CCOC(=O)n1cc(C2=C(c3ccc(OC)c(OC)c3)COC2=O)c2ccccc21`: 8.29% (active); `Cc1cccc(C[C@H](NC(=O)Nc2ccc(Cl)cc2F)C(=O)N[C@@H]2C(=O)N3C[C@H](O)C[C@H]3C(=O)N3CCCC[C@H]3C(=O)N[C@@H](C)C(=O)N3C[C@H](C)C[C@H]3C(=O)O[C@H]2C)c1`: 89.9%. `Fc1cc2[nH]ncc2c2c3c(c(-c4cn[nH]c4)nc12)CCCC3`: the growth was 34.7%. Next, `CCCCCn1c(C)cc(/C=C\c2ccc3cc(C)ccc3[n+]2C)c1C`: 59.1%; `CC1(C)CC[C@]2(C(=O)O)CC[C@]3(C)C(=CC[C@@H]4[C@@]5(C)C/C(=C/c6cccnc6)[C@H](O)C(C)(C)[C@@H]5CC[C@]43C)[C@@H]2C1`: 3.8% [100 µM] (active). Then `O=C(Nc1cccc(F)c1)c1cc(=O)[nH]c2cc(Br)ccc12`, with 53.2%; and `Nc1cccc2c1C(=O)c1cccc(NC(=O)c3ccccc3)c1C2=O`, with -31.1% (active); and `CNC(=O)c1cc(Oc2cccc3nc(NC(=O)Nc4cc(C(F)(F)F)cc(C(F)(F)F)c4)ccc23)ccn1`, with 49.5%. For `CSc1nc2c(c(=O)n1C)C1(C(=O)N(Cc3ccccc3)c3ccccc31)c1c(nc(SC)n(C)c1=O)N2`, the growth was 95.2%.

`C=C(C)[C@@H]1CC[C@]2(C)[C@H](CC=C3[C@@H]4[C@@H](C)[C@H](C)CC[C@]4(C(N)=O)CC[C@]32C)[C@@]1(C)CCC#N`: the growth is -32% [100 µM] (active). Then `Cc1ccc(-c2cn(C/C=C3\C=CN(S(=O)(=O)c4ccccc4)CC3)nn2)cc1`, with 99.6%; and `Nc1cc(C(=O)O)[nH]c(=S)n1`, with 100%. Next, `C=C(C)[C@@H]1CC[C@]2(C(=O)NCCNCCNC(=O)OC(C)(C)C)CC[C@]3(C)[C@H](CC[C@@H]4[C@@]5(C)CCC(=O)C(C)(C)[C@@H]5CC[C@]43C)[C@@H]12`: 52.2% [100 µM]; `C=C(C)[C@@H]1CC[C@]2(C(N)=O)CC[C@]3(C)[C@H](CC[C@@H]4[C@@]5(C)C/C(=C/c6cccnc6)C(=O)C(C)(C)[C@@H]5CC[C@]43C)[C@@H]12`: 14.7% [100 µM]; `CC(C)=CC/C=C(/C)[C@H]1CC[C@]2(C)[C@@H]1CC[C@@H]1[C@@]3(C)CCCNC(C)(C)[C@@H]3CC[C@]12C`: -69.6% [100 µM] (active). Then `CC1(C)OC2[C@@H](CNC(=O)NC(=O)NC(=O)CI)O[C@@H](n3cnc4c(NC(=O)Nc5ccccc5)ncnc43)[C@H]2O1` (stereo not given in full), with 84.6%. On to `CCOC(=O)c1c[nH]n2c(=S)ncnc12`, for which the growth was 99.1%. Next, `COc1ccc(/C=C(/C2=NCCN2)n2ccc3ccccc32)cc1`: 93%; `Cc1cc(NN=C(c2ccc(O)cc2)c2ccc(O)cc2)c([N+](=O)[O-])cc1[N+](=O)[O-]`: 26.3%; `NNC(=O)c1ccc(C(=O)NN)cc1`: 104%.

For `COc1cc(/C=C/C(=O)/C=C/c2ccc(-n3ccnc3)cc2)ccc1O`, the growth is 99%.

The values above are taken from PubChem BioAssay (NCI).
